A selection: hits, their analogues and other compounds. The true share with any hit is near 27%.
CYP2C19 inhib = human CYP2C19 inhibition. CYP2C19 Supersomes, luciferin-H EGE luminescence, 30 min. inhibition, % at 5 µM. actives 21% (n = 96,000). AID 778;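 active = CYP2C19 inhibition above a set limit at 5 µM in the primary screen, cut at about 50% in these data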
Target sequence (P33261 whole entry, looked up): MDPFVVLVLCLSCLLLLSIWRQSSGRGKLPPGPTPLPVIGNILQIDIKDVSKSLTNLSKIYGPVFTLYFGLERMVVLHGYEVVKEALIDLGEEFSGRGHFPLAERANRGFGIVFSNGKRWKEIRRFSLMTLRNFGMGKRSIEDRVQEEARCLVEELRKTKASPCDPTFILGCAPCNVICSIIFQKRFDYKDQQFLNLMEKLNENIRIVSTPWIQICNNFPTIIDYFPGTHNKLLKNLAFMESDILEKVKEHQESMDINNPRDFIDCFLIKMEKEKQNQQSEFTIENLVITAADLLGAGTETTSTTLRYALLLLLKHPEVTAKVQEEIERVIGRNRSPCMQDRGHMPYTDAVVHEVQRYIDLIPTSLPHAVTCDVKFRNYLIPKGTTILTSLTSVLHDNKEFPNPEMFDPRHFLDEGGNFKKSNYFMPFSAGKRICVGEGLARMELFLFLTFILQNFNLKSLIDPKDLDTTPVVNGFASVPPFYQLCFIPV
CYP2C9 act = increases human cytochrome P450 2C9 activity; P11712; recombinant CYP2C9, luciferin-H conversion, luminescence; active compounds read high; factor 1 = untreated enzyme, 0 = blocked; activation factor at 5 µM; actives 1.4% (n = 96,000); AID 1024;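 active = activation factor of 2 or more for CYP2C9 at a 5 µM dose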
sEH inh = inhibitors of human soluble epoxide hydrolase; P34913; recombinant human sEH enzymatic activity assay; inhibition, % at 2 µM; actives 0.34% (n = 91,000); AID 707; in the data active = inhibition above about 80%
sEH activator = soluble epoxide hydrolase (human) activation. activation, % at 2 µM. AID 717. actives 0.04% (n = 91,000). purified human sEH enzymatic activity, activator screen; in the data active = activation above about 37%
CYP2C19 activ = activators of human cytochrome P450 2C19. P33261. recombinant CYP2C19, luciferin-H EGE luminescence; active compounds read high; 0 = fully inhibited enzyme, 1 = untreated enzyme. activation factor at 5 µM. 96,000 tested, under 10 active. AID 1025;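 active = activation factor of at least 2 at 5 µM in the primary screen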
CYP2C9 inh = inhibitors of human CYP2C9 | P11712 | CYP2C9 Supersomes, luciferin-H conversion, luminescence | inhibition, % at 5 µM | actives 20% (n = 96,000) | AID 777;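 active = blocking of liver enzyme CYP2C9 beyond about 50% at 5 µM, limit read from the data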
Numbers stand for hits; – = inactive; · = no result shown.

SMILES | CYP2C19 inhib | CYP2C9 act | sEH inh | sEH activator | CYP2C19 activ | CYP2C9 inh
O=C1CC(N2CCN(Cc3ccc4c(c3)OCO4)CC2)C(=O)N1CCc1ccccc1 (stereo unspecified) | – | – | · | · | – | –
COc1ccc(-c2nc3cnccn3c2Nc2ccc3c(c2)OCO3)cc1 | 88 | – | · | · | – | 87
c1csc(Cc2nn3c(-c4ccncc4)nnc3s2)c1 | 98 | – | · | · | – | 80
C=CCNCc1cccn1-c1sc2c(c1C#N)CCCC2 | – | – | – | – | – | –
Cc1cc(C(=O)OCC(=O)NCCc2ccccc2)c(C)o1 | 76 | – | – | – | – | 88
O=C(COc1cccc2cccnc12)N/N=C1\SCC(=O)N1Cc1ccccc1 | – | – | – | – | – | –
COc1ccc(-c2nc(SC)n(C)c(=O)c2C#N)cc1OC | – | – | · | · | – | 95.0
Cc1cc(NC(=O)CN2CCCCC2C)no1 (stereo unspecified) | – | – | – | – | – | –
Cc1cc(N2CCN(c3ccccc3F)CC2)nc2cc(O)ccc12 | 57 | 2 | – | – | – | –
CCOc1ccccc1N1CCN(C(=O)c2ccncc2)CC1 | 99.3 | – | – | – | – | 66.9
COC(=O)CSc1nnc(-c2cccc(NC(=O)c3ccc(C)cc3)c2)n1C | – | – | – | – | – | 75.8
Cc1ccc(C)c(N2CCN(C(=O)CN(C)S(=O)(=O)c3ccc4c(c3)CCC(=O)N4)CC2)c1 | 51 | – | – | – | – | 82
CCOc1ccc(N2CC(C(=O)Nc3ccc(F)cc3F)CC2=O)cc1 (stereo unspecified) | – | – | – | – | – | –
O=C(COc1ccc(S(=O)(=O)N2CCCC2)cc1Cl)Nc1ccc2c(c1)OCO2 | – | – | – | – | – | –
CCOC(=O)Cc1csc(NC(=O)COc2ccc3ccccc3c2)n1 | 52.7 | – | – | – | – | –
Cc1ccc(C)c(S(=O)(=O)NCC(=O)Nc2sc3c(c2C(N)=O)CCC(C)C3)c1 (stereo unspecified) | – | – | – | – | – | –
COc1cc(CNC2CCCCCC2)cc(OC)c1OC | – | – | – | – | – | –
CCn1c(Cc2ccc(OC)cc2)nnc1SCC(=O)N1CCN(c2ccccc2)CC1 | – | – | – | – | – | –
CCC(C)n1c(SCC(=O)Nc2ccccc2C(F)(F)F)nc2ccsc2c1=O (stereo unspecified) | – | – | – | – | – | 72
CCN(CC(=O)Nc1ccccc1C(=O)OC)S(=O)(=O)c1ccccc1 | 80.5 | – | – | – | – | –
COc1ccc(N2C(=O)CC(NC3CCCCNC3=O)C2=O)cc1 (stereo unspecified) | · | · | – | – | · | ·
CCOC(=O)Cc1csc(NC(=O)c2c(-c3ccccc3)noc2C)n1 | 82 | – | – | – | – | 83
COc1ccc(-c2nc3ccccc3n2Cc2ccccc2)cc1 | 76 | – | – | – | – | 96
Cc1ccc(-n2c(C)cc(/C=N/NC(=O)c3ccc(CN4CCOCC4)cc3)c2C)cc1 | – | – | – | – | – | –
O=C(CSCC(=O)c1ccccc1)Nc1ccccc1Cl | 68 | – | – | – | – | –
SMILES | CYP2C19 inhib | CYP2C9 act | sEH inh | sEH activator | CYP2C19 activ | CYP2C9 inh
Cn1c(CN2CCOCC2)nnc1SCC(=O)NCCc1ccccc1 | – | – | – | – | – | –
CCOc1ccc(NC(=O)CCSc2nc3c(c(CC)c2C#N)C(=O)CC(C)(C)C3)cc1 | 90 | – | – | – | – | 90
COc1cc(OC)c(OC)cc1/C=N/N(C)c1ccccc1 | – | – | – | – | – | 70
CN(C)CCCN(C(=O)c1cccs1)c1nc(-c2ccccc2)cs1 | 92 | – | – | – | – | 74
CCCn1c2ccccc2c2nc3ccccc3nc21 | 54 | – | – | – | – | 69
O=C(Nc1ccc2c(c1)C(=O)N(CC1CCCO1)C2=O)c1cccc(Br)c1 (stereo unspecified) | – | – | – | – | – | –
CCOC(=O)Nc1ccc2c(c1)N(C(=O)N(C)C)c1ccccc1CC2 | 72 | – | – | – | – | 92
O=S(=O)(Nc1ccccc1F)c1ccc2nsnc2c1 | 63.4 | – | · | · | – | –
O=c1c2c3c(sc2ncn1/N=C/c1ccccc1)CCCC3 | · | · | – | – | · | ·
Cc1ccc(S(=O)(=O)Cc2c(C)noc2C)cc1 | 100 | – | – | – | – | –
COc1ccc(C)cc1NC(=O)c1ccoc1C | – | – | – | – | – | –
CCCC(=Nc1ccccc1)C1=C(O)C(C(=O)OC)C(C)(C)CC1=O (stereo unspecified) | 69.2 | – | – | – | – | –
COC(=O)c1ccc(C(=O)OC)c(NC(=O)CCC(=O)O)c1 | – | – | – | – | – | –
CCn1c(SCc2cccc(C(F)(F)F)c2)nnc1-c1ccco1 | · | · | – | – | · | ·
Cc1c(C(=O)NCCCN2CCOCC2)sc2ncnc(N3CCN(c4ccccc4)CC3)c12 | 50 | – | · | · | – | 91
CC(c1nnc(SCC(=O)NC(=O)NCc2ccco2)n1-c1ccc(Cl)cc1)N(C)C (stereo unspecified) | – | – | · | · | – | –
FC(F)(F)c1cnc(Nc2ccc(N3CCOCC3)cc2)c(Cl)c1 | – | – | – | – | – | –
c1coc(Cn2c(SCc3nc4ccccc4[nH]3)nnc2-c2cccs2)c1 | 98 | – | – | – | – | 92
COc1cc(C2N3CC4(C)CN2CC(C)(C3)C4)ccc1O (stereo unspecified) | – | – | – | – | – | –
COC(=O)C1CCN(C(=O)CCCOc2ccccc2)CC1 | 87.1 | – | – | – | – | –
Oc1ccc(C=Nc2cccc3ncccc23)c(O)c1 | – | – | – | – | – | –
O=C(CN(C(=O)CSc1nnc(COc2ccccc2)o1)c1ccc(F)cc1)NC1CCCCC1 | – | – | – | – | – | –
CC(=O)C1=C(C)NC(SCc2cccc([N+](=O)[O-])c2)=C(C#N)C1c1ccco1 (stereo unspecified) | 100.0 | – | – | – | – | 83.5
O=C(CCn1c(=S)[nH]c2cc3c(cc2c1=O)OCO3)N1CCN(C2CCCCC2)CC1 | · | · | – | – | · | ·
Cc1cc(C(=O)Nc2sc(C)c(-c3ccc(F)cc3)c2C(N)=O)no1 | – | – | · | · | – | –
CCOc1cc(/C=C2\C(=O)N(Cc3ccc(C)cc3)C(C)=C2C(=O)OC)ccc1O | – | – | – | – | – | 83
Cc1cc(C(=O)CSc2nnc(-c3ccco3)o2)c(C)n1CC1COc2ccccc2O1 (stereo unspecified) | 100 | – | · | · | – | 78
Cc1ccc(-n2nc3c(N4CCN(c5ccccc5)CC4)nnc(C)c3c2C)cc1 | · | · | – | – | · | ·
O=C(COc1ccc(S(=O)(=O)N2CCCC2)cc1Cl)NC1CCCC1 | – | – | – | – | – | –

Screens (PubChem BioAssay)
